Source: PubChem BioAssay
TWEAK-Fn14 inh – inhibitors of TWEAK-Fn14 signaling, primary screen, luciferase reporter cells, uHTS; inhibition, % at 10 µM; hit rate 2% among 360,000; TWEAK-stimulated Fn14 reporter cells, luciferase luminescence, 8 h; in the data active means inhibition above about 50%
HSP90 refold inh – HSP90 inhibitors, primary screen, cell lysate, luminescence. inhibition, % at 5.6 µM. AID 1789, 2009. Heat shock protein HSP 90 (rabbit reticulocyte lysate; luciferase refolding). hit rate 0.91% among 290,000. Rabbit reticulocyte lysate, luciferase refolding luminescence, 3 h;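 active means inhibition above the screen-wide mean plus 3 SD, computed separately per campaign, cut at about 16% in these data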;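 further: inhibitors lower the luminescence because luciferase stays unfolded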
aSyn UTR inh – MLPCN primary screen, SNCA 5' untranslated region; inhibition, % (tested at 7.5 µM); alpha-synuclein 5'UTR reporter, inhibitor activity; hit rate 0.82% among 300,000; AID 1813, 2009; in the data active means inhibition above about 60%; inconclusive means no clear call, values can overlap the other calls;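 further: H4 neuroglioblastoma cells stably carrying SNCA 5'UTR luciferase fusion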
C8 TRAIL sens – viability loss with TRAIL in NB7+C8 cells, primary screen, TRAIL sensitizer project, cell-based, ATPlite luminescence. inhibition (viability loss, TRAIL sensitization), % at 10 µM. hit rate 1% among 360,000. AID 624354, 2012;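 active means compounds causing at least 50% loss of cell viability in the single-dose screen, relative to plate controls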
HIF-2a block – HIF-2a reporter inhibitors, primary screen, luminescence, 786-0 RCC cells. 786-0 RCC cells HIF-2a reporter, luciferase luminescence, overnight. inhibition, % at 18.8 µM. hit rate 0.72% among 360,000. AID 624352, 2012;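 active means inhibition of the luminescence signal of 40% or more relative to plate controls, in a single-dose primary screen at 18.75 µM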
TROY NFkB inh – inhibitors of TROY-driven NF-kB signaling, primary screen, Q293 LMP1-TROYcd cells, NF-kB luciferase, uHTS. Q293 LMP1-TROYcd NF-kB luciferase reporter, 4 h. inhibition, % at 10 µM. hit rate 0.98% among 360,000;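 active means compounds whose plate-normalised and pattern-corrected inhibition of the luciferase reporter signal at the single screening dose is 50% or more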
HSP90 inh confirm – HSP90 inhibitors, confirmation, cell lysate, luminescence. shares compounds with HSP90 refold inh. rabbit reticulocyte lysate, luciferase refolding luminescence, 3 h. inhibition, % at 5.9 µM. hit rate 64% among 2,300; in the data active means inhibition above about 18%
FLuc counter – firefly luciferase inhibitors, HSP90 counter-screen, confirmation, artefact control for HSP90 inhibitor project, biochemical, luminescence, triplicate. shares compounds with HSP90 refold inh. inhibition, % at 5.9 µM. purified native firefly luciferase. hit rate 48% among 2,300. AID 1847, 2009;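 active means inhibition above the mean inhibition of all tested sample wells plus 3 SD, cut at about 10% in these data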
Target sequence (P08659 whole entry, looked up): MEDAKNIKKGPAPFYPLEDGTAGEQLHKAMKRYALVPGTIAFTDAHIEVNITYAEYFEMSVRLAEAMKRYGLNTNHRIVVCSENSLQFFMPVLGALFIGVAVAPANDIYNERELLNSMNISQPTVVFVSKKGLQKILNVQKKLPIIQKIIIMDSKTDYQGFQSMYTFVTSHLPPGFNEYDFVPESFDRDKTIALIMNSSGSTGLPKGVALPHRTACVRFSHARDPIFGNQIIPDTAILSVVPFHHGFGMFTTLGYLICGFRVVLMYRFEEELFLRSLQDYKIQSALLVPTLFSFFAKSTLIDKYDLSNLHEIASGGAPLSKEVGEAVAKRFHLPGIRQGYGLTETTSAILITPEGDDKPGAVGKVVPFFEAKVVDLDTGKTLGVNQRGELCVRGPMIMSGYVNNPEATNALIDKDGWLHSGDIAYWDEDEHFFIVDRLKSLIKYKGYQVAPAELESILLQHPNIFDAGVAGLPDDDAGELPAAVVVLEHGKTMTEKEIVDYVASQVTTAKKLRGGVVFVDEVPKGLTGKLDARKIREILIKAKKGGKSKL
Hits are given with their value; – = inactive; ? = inconclusive; · = no result given. An excerpt weighted towards active compounds, which were near 3.9% of everything screened.

SMILES | TWEAK-Fn14 inh | HSP90 refold inh | aSyn UTR inh | C8 TRAIL sens | HIF-2a block | TROY NFkB inh | HSP90 inh confirm | FLuc counter
CCc1c(O)nc(SCC(=O)Nc2ccc(Cl)cc2)n(-c2ccccc2)c1=O | – | · | · | – | – | – | · | ·
Cc1ccc(CN=c2c([N+](=O)[O-])nn(-c3cccc(Cl)c3)n2O)cc1 | – | – | – | – | – | – | · | ·
CCC(=O)N1CCc2cc(S(=O)(=O)CCC(=O)NCc3ccco3)ccc21 | 101 | 23 | – | – | – | – | – | –
O=C(NC(=S)Nc1cccc2[nH]ncc12)c1ccccc1 | – | – | – | – | – | – | · | ·
COc1ccc(S(=O)(=O)N2CCCCCC2)cc1NC(=O)CCNC(=O)c1ccccc1Cl | – | · | · | – | – | – | · | ·
CC(=O)Oc1ccc(Nc2ccccc2)cc1 | – | 31 | – | – | – | – | 56 | –
C=CCNc1nc(-c2ccc3c(c2)OCCO3)cs1 | – | 19 | – | – | – | – | 33 | 32
C[C@@H]1CN([C@@H](C)CO)C(=O)CCCn2nncc2CO[C@H]1CN(C)C(=O)Nc1ccc(-c2cccs2)cc1 | – | · | · | – | – | – | · | ·
CCOCCCNC(=O)C1CCN(C(=O)N(C)C)CC1 | – | – | – | – | – | – | · | ·
Cc1ccc(Cc2c(-c3ccc(F)cc3)nc3c(C)cc(Br)cn23)cc1 | – | · | · | – | – | – | · | ·
COc1cccc(CNC(=O)Cn2nc(C)c3c(C)n(-c4ccc(C)cc4)nc3c2=O)c1OC | – | – | – | – | – | – | · | ·
Cc1cc(C)c(S(=O)(=O)c2ccccc2)c(OC(=O)c2c(Cl)cc(Cl)cc2Cl)n1 | – | – | – | – | – | – | · | ·
CC(C)C[C@@H](CN1CCC[C@@H]1CN1C(=S)NC[C@@H]1Cc1ccccc1)N1C[C@H](Cc2ccc(O)cc2)N(CC2CCCCC2)C1=S | – | · | · | – | – | – | · | ·
Cc1cc2ncc(-c3ccccc3)nc2cc1C | – | – | – | – | – | – | · | ·
CC1CCN(c2ccc(/C=N\Nc3nncn3N)cc2[N+](=O)[O-])CC1 | – | 60 | · | – | – | – | – | –
Cc1[nH]c(-c2ccco2)nc1C(=O)O | – | 18 | – | – | – | – | – | –
O=C(CCCc1ccccn1)c1ccc(-c2ccccc2)cc1 | – | · | · | – | – | – | · | ·
Cc1ccc2nc(SCC3CCCCO3)[nH]c2c1 (stereo not drawn) | 71 | 30 | – | – | – | – | 64 | 61
CC1CCN(c2nc3ccc(C(=O)N4CCN(Cc5ccccc5)CC4)cc3s2)CC1 | – | 69.8 | – | – | – | – | 65.4 | 10.1
CN(CC(=O)NCc1ccncc1)S(=O)(=O)c1cc(Cl)ccc1Cl | – | 53 | – | – | – | – | – | –
Cc1ccc2nc(-c3ccncc3)c(Nc3ccccc3)n2c1 | – | – | – | – | – | – | · | ·
Cc1ccc(NC(=S)NC(=O)C2CC2)c(C)c1 | – | 31.4 | – | – | – | – | – | –
O=C(NC(=O)c1ccccc1)Nc1ccccn1 | 95 | 74 | 64 | 89 | 75 | 73 | 93 | 86
Cc1cccnc1NC(=O)CN1C(=O)COc2ccc(Cl)cc21 | – | 18 | – | – | – | – | – | –
Oc1ccccc1C1NN=C(c2ccccc2)S1 (stereo not drawn) | 56 | 24 | – | 70 | – | – | 33 | 18
SMILES | TWEAK-Fn14 inh | HSP90 refold inh | aSyn UTR inh | C8 TRAIL sens | HIF-2a block | TROY NFkB inh | HSP90 inh confirm | FLuc counter
Cc1c(NC(=O)c2ccc(-c3ccccc3)cc2)cccc1C(=O)O | – | 75 | – | – | – | – | 81 | 63
Nc1ccccc1SSc1ccccc1N | – | – | – | – | – | – | 36 | –
O=C(Nc1ccc(F)cc1F)c1cncc(Br)c1 | – | – | – | – | – | – | · | ·
CCCCCCC(=O)Nc1ccc(C(=O)N/N=C/c2cccnc2)cc1 | – | – | – | – | – | – | · | ·
Cc1cc(NC(=O)c2ccccc2)nc2c1c(=O)oc1ccccc12 | – | – | – | – | – | – | · | ·
CCOc1cc(C2C3=C(CCCC3=O)OC3=C2C(=O)CCC3)cc([N+](=O)[O-])c1O | – | 31 | – | – | – | – | – | –
CN(C)c1ccc(/C=C2\SC(=O)N(CCc3nnc(N)s3)C2=O)cc1 | 94 | 37 | 80 | 81 | 58 | 77 | 85 | 82
O=C(O)c1cccc(NS(=O)(=O)c2ccc3c(c2)C(=O)c2ccccc2C3=O)c1 | – | 22 | – | – | – | – | – | –
CCCNC(=O)C1(C)CCCN(C(=O)/C=C/c2ccccc2)C1 (stereo not drawn) | – | · | · | – | – | – | · | ·
COc1ccc(S(=O)(=O)N2CCOCC2)cc1NC(=O)C1CC(=O)N(c2ccc3c(c2)OCCO3)C1 (stereo not drawn) | – | · | · | – | – | – | · | ·
C[C@@H]1ON(C)[C@H]2C[C@H]3c4cc(-c5cccc(F)c5)ccc4CCN3C(=O)[C@@H]12 | – | · | · | – | – | – | · | ·
CC1CCc2nc(NC(=O)CSc3nc4ccccc4o3)sc2C1 (stereo not drawn) | 93 | 46 | – | – | – | 86 | 51 | 49
C[n+]1cccc(C2C(C#N)=C(N)Oc3c2ccc2ccccc32)c1 (stereo not drawn) | – | 18 | – | – | – | – | – | –
O=C(c1cc(-c2ccc(Cl)cc2Cl)on1)N1CCCC1 | 69.8 | 37.0 | – | 66.5 | – | – | 55.5 | 57.1
N/C(=N\OC(=O)c1cccc([N+](=O)[O-])c1)c1ccccn1 | – | – | – | – | – | – | · | ·
Cc1ccc2oc(-c3cccc(N)c3)nc2c1 | 51 | 33 | – | 63 | – | – | 43 | 38
c1cnc2c(-c3cccc4nccn34)cccc2c1 | – | · | · | – | – | – | · | ·
COc1ccc(C2=NN(c3ccccc3)C(=O)/C2=C\c2ccc(O)c(OC)c2)cc1 | – | 25 | – | – | – | – | – | –
Cc1cc(NCCCn2ccnc2)n2ncc(-c3ccccc3)c2n1 | 99 | 34 | · | 77 | – | 81 | 62 | 56
CCC(=O)N1CCc2cc(S(=O)(=O)N(CC)c3cccc(C)c3)ccc21 | – | 62 | – | – | – | – | – | –
Cc1ccc(S(=O)(=O)N2CCN(C(=O)CSc3nnc(C)c(=O)[nH]3)CC2)cc1 | – | – | – | – | – | – | · | ·
Nc1c(Cl)cc(C(=O)NC2CC2)cc1Cl | – | · | · | – | – | – | · | ·
CCC1(c2ccccc2)NC(=O)N(CC(=O)NCC2COc3ccccc3O2)C1=O (stereo not drawn) | – | · | · | – | – | – | · | ·
CC(c1ccon1)N(C)C(=O)c1cccc(OC2CCN(S(C)(=O)=O)CC2)c1 (stereo not drawn) | – | · | · | – | – | – | · | ·
